Data: the supplement of paper PMC6411743
± gives the standard deviation of the averaged measurements. Of roughly 5,400 targets only a part is listed; those with the largest changes were picked by preference.

Molecular target: T1, UniProt Q9NPI1|Q9NPI1-2
T1 sequence (whole entry): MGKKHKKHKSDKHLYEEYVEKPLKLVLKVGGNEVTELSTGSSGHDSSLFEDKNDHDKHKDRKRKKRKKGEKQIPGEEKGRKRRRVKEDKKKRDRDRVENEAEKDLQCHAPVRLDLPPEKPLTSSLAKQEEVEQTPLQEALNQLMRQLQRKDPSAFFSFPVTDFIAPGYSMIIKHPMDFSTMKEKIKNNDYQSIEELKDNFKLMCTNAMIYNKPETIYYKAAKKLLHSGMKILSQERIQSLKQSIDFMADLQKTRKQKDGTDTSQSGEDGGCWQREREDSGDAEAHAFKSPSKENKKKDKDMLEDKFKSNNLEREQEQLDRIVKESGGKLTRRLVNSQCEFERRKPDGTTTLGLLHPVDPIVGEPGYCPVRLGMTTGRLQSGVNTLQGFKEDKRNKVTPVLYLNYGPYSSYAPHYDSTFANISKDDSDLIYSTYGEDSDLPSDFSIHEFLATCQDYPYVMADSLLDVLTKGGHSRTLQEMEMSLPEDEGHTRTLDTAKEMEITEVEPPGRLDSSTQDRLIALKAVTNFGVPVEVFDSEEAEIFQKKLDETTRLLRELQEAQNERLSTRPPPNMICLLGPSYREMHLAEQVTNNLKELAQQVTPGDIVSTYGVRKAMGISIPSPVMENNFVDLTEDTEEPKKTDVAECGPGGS
Experiment: NP40-soluble protein abundance relative to vehicle (solubility fold change) (ratio); higher = more soluble protein in presence of GTP
Protocol: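 Solubility proteome profiling in Jurkat crude lysate. Lysate was treated with Mg-GTP (0.1-10 mM) for 10 min at room temperature and 3 min at 37 °C, then solubilised with 0.8% NP40 and benzonase, followed by ultracentrifugation. Proteins were quantified by TMT10 LC-MS/MS; the value is the NP40-soluble abundance relative to the NP40-processed vehicle, from 3 independent experiments.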

Which results are given for `Nc1nc2c(ncn2[C@@H]2O[C@H](COP(=O)(O)OP(=O)(O)OP(=O)(O)O)[C@@H](O)[C@H]2O)c(=O)[nH]1` [guanosine triphosphate]?
NP40-soluble protein abundance (concentration: 0.1mM): 1.09 ± 0.029; NP40-soluble protein abundance (concentration: 0.5mM): 1.11 ± 0.036; NP40-soluble protein abundance (concentration: 1mM): 1.22 ± 0.041; NP40-soluble protein abundance (concentration: 2mM): 1.36 ± 0.098; NP40-soluble protein abundance (concentration: 4mM): 1.4 ± 0.18; NP40-soluble protein abundance (concentration: 6mM): 1.47 ± 0.2; NP40-soluble protein abundance (concentration: 8mM): 1.58 ± 0.32; NP40-soluble protein abundance (concentration: 10mM): 1.56 ± 0.28
